Test results published in paper PMC7862700, “An all-to-all approach to the identification of sequence-specific readers for epigenetic DNA modifications on cytosine”.

How the values were obtained:
Assay in all cases: DAPPL (digital affinity profiling via proximity ligation, sequencing); 10 mM Tris-HCl pH 7.5, 50 mM NaCl, 1 mM DTT, 4% glycerol, room temperature, 30 min; GST-TFs on glutathione beads, 16-mer random dsDNA library, 0.1% formaldehyde crosslink after washing; high values mean tight binding
Details in all cases: protein: recombinant; tags: N-terminal GST; dsDNA, one strand shown
[1] = target: T1, FLI1 (Homo sapiens, UniProt Q01543 1-452)
T1 sequence: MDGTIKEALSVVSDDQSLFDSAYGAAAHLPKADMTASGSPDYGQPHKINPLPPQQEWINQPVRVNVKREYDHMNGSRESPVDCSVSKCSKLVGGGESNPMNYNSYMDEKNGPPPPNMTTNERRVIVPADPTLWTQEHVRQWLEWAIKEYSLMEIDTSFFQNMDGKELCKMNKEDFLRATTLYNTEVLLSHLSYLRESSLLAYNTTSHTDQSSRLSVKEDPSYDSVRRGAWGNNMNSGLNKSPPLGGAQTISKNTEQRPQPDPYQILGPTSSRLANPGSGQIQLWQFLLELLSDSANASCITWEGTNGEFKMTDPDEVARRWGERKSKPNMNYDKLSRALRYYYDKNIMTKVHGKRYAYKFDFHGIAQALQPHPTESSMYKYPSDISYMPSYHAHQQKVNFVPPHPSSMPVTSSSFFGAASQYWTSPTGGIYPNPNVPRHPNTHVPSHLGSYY
Outline: (§1)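 Human transcription factors were made in yeast as GST fusions, captured on glutathione beads and barcoded with DNA. With a tag-only sample included, the pool was incubated with 200 nmole of a random double-stranded 16-mer DNA library in Tris/NaCl/DTT/glycerol buffer at room temperature for 30 min, then crosslinked with 0.1% formaldehyde after washing, ligated by proximity, amplified and sequenced. For binding signal, each hexamer's read frequency for a factor is divided by its frequency for the tag-only sample.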

[2] = target: T2, ELK3 (Homo sapiens, UniProt P41970 1-407)
T2 sequence: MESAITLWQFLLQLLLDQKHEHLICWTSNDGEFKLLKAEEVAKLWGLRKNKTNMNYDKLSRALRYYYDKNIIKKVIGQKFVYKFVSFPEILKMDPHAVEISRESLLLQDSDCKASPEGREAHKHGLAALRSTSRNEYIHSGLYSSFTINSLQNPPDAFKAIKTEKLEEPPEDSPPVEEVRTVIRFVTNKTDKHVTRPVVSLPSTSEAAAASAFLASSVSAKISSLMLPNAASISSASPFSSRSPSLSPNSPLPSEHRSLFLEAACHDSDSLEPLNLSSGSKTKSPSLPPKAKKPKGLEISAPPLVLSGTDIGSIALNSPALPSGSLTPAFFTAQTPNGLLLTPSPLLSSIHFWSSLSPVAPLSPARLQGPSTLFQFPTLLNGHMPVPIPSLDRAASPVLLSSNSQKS
Outline: as §1

[3] = target: T3, SPIC (Homo sapiens, UniProt Q8N5J4 1-248)
T3 sequence: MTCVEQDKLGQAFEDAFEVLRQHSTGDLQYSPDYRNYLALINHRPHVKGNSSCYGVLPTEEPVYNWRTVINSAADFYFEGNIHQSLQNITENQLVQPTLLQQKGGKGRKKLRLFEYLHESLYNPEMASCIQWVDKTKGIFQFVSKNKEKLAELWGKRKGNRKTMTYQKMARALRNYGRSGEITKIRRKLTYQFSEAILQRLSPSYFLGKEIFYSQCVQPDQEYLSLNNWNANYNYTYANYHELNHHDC
Outline: as §1

[4] = target: T4, EHF (Homo sapiens, UniProt Q9NZC4 1-300)
T4 sequence: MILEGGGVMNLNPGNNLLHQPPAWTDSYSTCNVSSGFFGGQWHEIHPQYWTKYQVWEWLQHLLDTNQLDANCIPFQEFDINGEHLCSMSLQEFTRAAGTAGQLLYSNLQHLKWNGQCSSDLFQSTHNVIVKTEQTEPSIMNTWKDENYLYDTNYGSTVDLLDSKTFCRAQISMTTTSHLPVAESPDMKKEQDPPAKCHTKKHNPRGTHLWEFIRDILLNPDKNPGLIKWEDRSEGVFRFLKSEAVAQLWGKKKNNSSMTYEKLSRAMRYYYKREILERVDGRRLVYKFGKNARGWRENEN
Outline: as §1

[5] = target: SPIB (Homo sapiens, UniProt Q01892 1-262)
SPIB, sequence (Q01892 whole entry): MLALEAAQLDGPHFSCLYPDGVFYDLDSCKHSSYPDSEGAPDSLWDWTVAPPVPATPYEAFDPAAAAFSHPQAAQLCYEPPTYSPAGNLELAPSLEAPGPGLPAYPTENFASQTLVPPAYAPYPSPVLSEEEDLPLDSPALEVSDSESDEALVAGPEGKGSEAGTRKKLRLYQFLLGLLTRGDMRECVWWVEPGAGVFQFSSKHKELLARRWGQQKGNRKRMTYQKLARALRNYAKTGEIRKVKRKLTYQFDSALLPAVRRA
Outline: as §1

[6] = target: ELF4 (Homo sapiens, UniProt Q99607 1-663)
ELF4, sequence (Q99607 whole entry): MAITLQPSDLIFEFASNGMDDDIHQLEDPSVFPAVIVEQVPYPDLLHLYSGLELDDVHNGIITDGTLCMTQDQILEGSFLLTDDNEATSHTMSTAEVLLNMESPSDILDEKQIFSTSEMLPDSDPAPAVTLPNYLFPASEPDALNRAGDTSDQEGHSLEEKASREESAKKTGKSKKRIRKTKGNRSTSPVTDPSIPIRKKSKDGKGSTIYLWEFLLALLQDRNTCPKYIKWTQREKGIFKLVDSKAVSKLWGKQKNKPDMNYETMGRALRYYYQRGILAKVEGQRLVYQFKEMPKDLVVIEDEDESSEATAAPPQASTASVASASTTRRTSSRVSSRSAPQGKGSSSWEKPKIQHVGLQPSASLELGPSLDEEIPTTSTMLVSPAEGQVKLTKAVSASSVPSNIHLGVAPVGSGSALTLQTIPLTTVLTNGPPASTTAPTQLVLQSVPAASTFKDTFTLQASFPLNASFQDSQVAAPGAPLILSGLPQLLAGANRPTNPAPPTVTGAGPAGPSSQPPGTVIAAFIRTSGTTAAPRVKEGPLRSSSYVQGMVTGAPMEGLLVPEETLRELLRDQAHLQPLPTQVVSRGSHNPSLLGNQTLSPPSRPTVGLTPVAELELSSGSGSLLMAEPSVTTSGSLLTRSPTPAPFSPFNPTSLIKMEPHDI
Outline: as §1

[7] = target: T5, ELF3 (Homo sapiens, UniProt P78545 1-371)
T5 sequence: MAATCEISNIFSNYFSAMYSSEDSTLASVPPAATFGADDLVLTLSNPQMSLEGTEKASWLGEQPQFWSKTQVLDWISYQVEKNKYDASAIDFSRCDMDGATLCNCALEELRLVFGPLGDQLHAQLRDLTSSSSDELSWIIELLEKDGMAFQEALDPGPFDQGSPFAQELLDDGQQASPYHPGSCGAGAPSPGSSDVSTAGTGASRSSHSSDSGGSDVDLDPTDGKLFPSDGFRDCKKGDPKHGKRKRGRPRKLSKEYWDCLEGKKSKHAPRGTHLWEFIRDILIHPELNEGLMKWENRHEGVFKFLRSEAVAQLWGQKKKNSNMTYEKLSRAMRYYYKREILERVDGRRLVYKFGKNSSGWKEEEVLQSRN
Outline: as §1

[8] = target: T6, ERF (Homo sapiens, UniProt P50548 1-548)
T6 sequence: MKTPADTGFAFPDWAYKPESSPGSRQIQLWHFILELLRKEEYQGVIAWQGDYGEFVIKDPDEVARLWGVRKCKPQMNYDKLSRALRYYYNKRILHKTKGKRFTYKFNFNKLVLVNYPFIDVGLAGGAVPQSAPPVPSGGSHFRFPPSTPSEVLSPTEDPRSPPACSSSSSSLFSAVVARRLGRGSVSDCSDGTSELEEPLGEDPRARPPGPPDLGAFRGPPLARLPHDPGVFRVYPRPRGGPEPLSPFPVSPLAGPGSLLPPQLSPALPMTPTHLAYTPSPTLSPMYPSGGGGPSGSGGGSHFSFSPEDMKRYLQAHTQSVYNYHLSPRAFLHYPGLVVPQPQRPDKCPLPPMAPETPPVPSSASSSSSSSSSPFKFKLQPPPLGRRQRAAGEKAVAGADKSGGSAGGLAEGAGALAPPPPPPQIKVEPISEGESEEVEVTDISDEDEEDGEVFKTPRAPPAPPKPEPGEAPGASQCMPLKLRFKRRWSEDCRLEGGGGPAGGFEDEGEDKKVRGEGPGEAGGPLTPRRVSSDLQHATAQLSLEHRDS
Outline: as §1

[9] = target: T7, ETV7 (Homo sapiens, UniProt Q9Y603 1-341)
T7 sequence: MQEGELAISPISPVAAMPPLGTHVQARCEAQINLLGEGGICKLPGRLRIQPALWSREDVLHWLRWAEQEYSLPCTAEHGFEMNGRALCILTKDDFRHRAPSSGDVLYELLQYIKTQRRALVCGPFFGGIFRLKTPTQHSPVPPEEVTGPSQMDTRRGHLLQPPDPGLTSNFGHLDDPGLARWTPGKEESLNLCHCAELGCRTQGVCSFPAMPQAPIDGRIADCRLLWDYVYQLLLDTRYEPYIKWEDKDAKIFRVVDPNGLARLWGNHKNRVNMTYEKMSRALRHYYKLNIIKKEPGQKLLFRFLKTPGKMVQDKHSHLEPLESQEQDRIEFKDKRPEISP
Outline: as §1

[10] = target: T8, ETV3 (Homo sapiens, UniProt P41162-2 1-143)
T8 sequence: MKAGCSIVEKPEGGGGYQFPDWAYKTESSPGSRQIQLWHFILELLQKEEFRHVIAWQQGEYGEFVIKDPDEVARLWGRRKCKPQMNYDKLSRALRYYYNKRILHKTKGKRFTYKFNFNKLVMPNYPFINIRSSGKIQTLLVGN
Outline: as §1

Sequence	binding signal [1]	binding signal [2]	binding signal [3]	binding signal [4]	binding signal [5]	binding signal [6]	binding signal [7]	binding signal [8]	binding signal [9]	binding signal [10]
GTGTAC	1.07 fold enrichment (6-mer frequency, TF over GST control)	1.03 fold enrichment (6-mer frequency, TF over GST control)	1.2 fold enrichment (6-mer frequency, TF over GST control)							
AGTTTT	1.05 fold enrichment (6-mer frequency, TF over GST control)	1.14 fold enrichment (6-mer frequency, TF over GST control)		1.02 fold enrichment (6-mer frequency, TF over GST control)	1.08 fold enrichment (6-mer frequency, TF over GST control)	1.04 fold enrichment (6-mer frequency, TF over GST control)	1.01 fold enrichment (6-mer frequency, TF over GST control)	1.09 fold enrichment (6-mer frequency, TF over GST control)	1.02 fold enrichment (6-mer frequency, TF over GST control)	1.07 fold enrichment (6-mer frequency, TF over GST control)
